Screening results (PubChem)
Most compounds without a hit are left out; they make up all but 2.3% or so of the library.
Rango release inh: prevents RanGTP from dissociating the Rango-importin beta complex; AID 540253; Biochemical FRET Rango-importin beta, RanGTP-induced dissociation; 0.071% of 340,000 active; Potency, µM (top dose mostly 46.1 µM), for the others: top-dose activity change, negative = inhibition; O95149+P62826; calls by dose curve; note: % of control where 0% means no effect; nearly all actives have a fitted effect of over 45% in size
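Compounds preincubate 5 min with complex of recombinant Rango and importin beta in PBS with 1 mM DTT. Ran (0.6 uM) loaded with 2 mM GTP plus 0.2 uM RCC1 starts dissociation; FRET is recorded 45 min later.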
Nrf2 activator: activators of Nrf2 (ARE) signaling; AREc32 ARE-luciferase reporter (MCF7-derived line), luminescence, 24 h; Potency, µM (doses to about 46.1 µM), inactives show at the highest dose activation, hits mostly activators; 0.31% of 410,000 active; note: % of control where 0% means no effect; nearly all actives have a fitted effect of over 65% in size
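Nrf2 activation is followed as ARE-luciferase induction in the AREc32 line after one day of compound treatment; luminescence is read with Steady-Glo.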
A549 tox-1: kills or reduces viability of A549 cells in Nrf2 counter-screen; 0.16% of 390,000 active; A549 ARE-Fluc cells, CellTiter-Fluor viability, 18-24 h; Potency, µM (highest dose often 46 µM), for inactives: at the highest dose activity change, negative = cytotoxicity, usual class: inhibitors; note: % is set by controls: 0 for no effect and ±100 for the full control effect
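A549 ARE_Fluc cells in 5% FBS OPTI-MEM were exposed to compounds in concentration-response for 18-24 h at 37 deg C. Viability was read by CellTiter-Fluor fluorescence (Ex 405/Em 525) after 30 min, before the luciferase read.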
Nrf2 block: Nrf2 pathway inhibition | 2.1% of 360,000 active | Potency, µM (titrated, usually from 46 µM), without a hit: at the top dose activity change, negative = inhibition, actives largely listed as inhibitors | A549 ARE-Fluc reporter, luciferase luminescence, 18-24 h; note: % is set by controls: 0 for no effect and ±100 for the full control effect; nearly all actives have a fitted effect of over 60% in size
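Nrf2 function is reported as luminescence of an ARE-controlled luciferase in A549 cells. Compounds were tested at several concentrations, and a CellTiter-Fluor read on the same wells flagged cytotoxicity.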
Rango-impB inh: Rango-importin beta binding inhibition | Q14974 | Rango CFP/YFP FRET sensor + importin beta, 45 min | Potency, µM (top dose mostly 92.2 µM), for the others: at the top dose inhibition of complex formation | 0.031% of 340,000 active | AID 540263; calls by dose curve;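 note: 0% = DMSO wells and 100% = buffer wells lacking importin beta; nearly all actives have a fitted effect of over 15% in size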
Target sequence (Q14974 whole entry, looked up): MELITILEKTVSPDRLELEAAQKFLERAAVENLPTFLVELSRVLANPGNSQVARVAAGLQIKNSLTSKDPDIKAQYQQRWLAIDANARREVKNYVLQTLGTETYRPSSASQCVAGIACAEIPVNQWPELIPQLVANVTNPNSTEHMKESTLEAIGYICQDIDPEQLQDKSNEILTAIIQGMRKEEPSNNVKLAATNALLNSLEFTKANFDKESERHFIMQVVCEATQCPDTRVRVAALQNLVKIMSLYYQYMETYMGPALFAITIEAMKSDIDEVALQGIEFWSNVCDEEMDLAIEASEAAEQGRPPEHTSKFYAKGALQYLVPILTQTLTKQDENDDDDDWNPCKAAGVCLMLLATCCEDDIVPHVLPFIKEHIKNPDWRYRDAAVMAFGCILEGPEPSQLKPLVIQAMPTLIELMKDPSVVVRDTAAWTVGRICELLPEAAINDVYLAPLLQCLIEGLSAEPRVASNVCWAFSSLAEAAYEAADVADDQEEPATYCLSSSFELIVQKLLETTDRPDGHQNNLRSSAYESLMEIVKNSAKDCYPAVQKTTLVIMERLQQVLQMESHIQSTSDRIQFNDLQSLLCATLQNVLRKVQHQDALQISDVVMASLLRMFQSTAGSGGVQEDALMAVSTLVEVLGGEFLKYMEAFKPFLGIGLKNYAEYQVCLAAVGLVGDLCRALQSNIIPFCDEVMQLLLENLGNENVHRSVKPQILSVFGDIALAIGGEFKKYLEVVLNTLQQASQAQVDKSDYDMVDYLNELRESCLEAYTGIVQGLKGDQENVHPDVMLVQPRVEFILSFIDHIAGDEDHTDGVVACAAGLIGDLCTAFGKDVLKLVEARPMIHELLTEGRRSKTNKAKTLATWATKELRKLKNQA
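Inhibition scored from the CFP 486 nm/YFP 530 nm FRET ratio 45 min after adding 0.125 microM importin beta to 50 nM Rango biosensor preincubated 5 min with compound (room temperature, PBS with DTT, Tween-20, BSA). No-importin wells as positive control.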
FLuc counter 3: firefly luciferase inhibition, Nrf2 hit validation. shares compounds with Nrf2 block. purified firefly luciferase, luminescence inhibition. Potency, µM (series often up to 57.5 µM), for the others: top-dose activity change, negative = inhibition, most hits filed as inhibitors. 4% of 1,400 active; note: % is set by controls: 0 for no effect and ±100 for the full control effect; nearly all actives have a fitted effect of over 65% in size
A549 tox-2: A549 cytotoxicity, Nrf2 inhibitor counterscreen | shares compounds with Nrf2 block | A549 ARE-Fluc cells, cytotoxicity counterscreen | Potency, µM (series often up to 46.1 µM), inactives show at the top dose activity change, negative = cytotoxicity, usual class: inhibitors | 2% of 1,400 active;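 note: cells exposed to compounds for 18 to 24 hours; % is set by controls: 0 for no effect and ±100 for the full control effect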
Nrf2 ARE inh: Nrf2 inhibition confirmed, A549 ARE-luciferase. 74% of 1,400 active. shares compounds with Nrf2 block. A549 ARE-firefly luciferase reporter, luminescence. Potency, µM (top dose mostly 46.1 µM), for the others: at the highest dose activity change, negative = inhibition, hits mostly inhibitors; note: % is set by controls: 0 for no effect and ±100 for the full control effect; nearly all actives have a fitted effect of over 65% in size
Active calls of the source: *; ? = inconclusive; . = no result given; [ ] = remark or other dose. Unless noted, calls come from the whole dose curve; as a rule, active = well fitted curve in the direction sought with a large enough effect; inconclusive = small, poorly fitted or top-dose-only effect, or another doubt; inactive = no such curve, though single readings can be large; an effect the other way counts as inactive or inconclusive. Potency is the fitted concentration of half-maximal effect.

SMILES	Rango release inh	Nrf2 activator	A549 tox-1	Nrf2 block	Rango-impB inh	FLuc counter 3	A549 tox-2	Nrf2 ARE inh
CNC(=O)Nc1ccc(C(=O)N/N=C\C23CC[C@@H](O)CC2(O)CC[C@@H]2[C@@H]3CCC3(C)C(C4=CC(=O)OC4)CCC23O)cc1 (stereo partly specified)	0%	-1%	-16%	?	1%	.	.	.
CC1=CC2OC3CC4OC(=O)C=CC=CC(C(C)O)OCC(O)C5(C)OC5C(=O)OCC2(CC1O)C4(C)C31CO1 (stereo unspecified)	18%	-2%	.	0.41µM*	0%	-2%	.	0.26µM*
O=C(CSc1nnc(NC(=O)c2cc(Br)ccc2Cl)s1)NCC1CCCO1 (stereo unspecified)	-1%	?	-10%	-7%	-1%	.	.	.
Cc1cc2ccccc2n1-c1ccc(C(=O)N2CCC(C(=O)NCc3ccc(Cl)cc3)CC2)s1	.	0%	-15%	7.3µM*	.	-1%	-20%	8.2µM*
Cc1cc([N+](=O)[O-])c2ccccc2[n+]1[O-]	-10%	-2%	?	4.1µM*	-1%	-21%	-8%	6.5µM*
CN1CC[C@@]2(C)c3cc(O)ccc3N(C)C2O1 (stereo partly specified)	-6%	-1%	-12%	-9%	?	.	.	.
CNC(=O)Oc1cccc(-c2cn3cc(Cl)ccc3n2)c1	-7%	?	1%	?	1%	.	.	.
C[C@H]1CCC/C=C/C2C[C@H](O)CC2[C@H](O)/C=C/C(=O)O1 (stereo partly specified)	-5%	4%	?	0.15µM*	0%	0%	?	.
C[C@H]1CC[C@@H]2[C@@H](C)[C@H]3[C@H](C[C@H]4[C@@H]5CC=C6C[C@@H](O[C@@H]7O[C@H](CO)[C@H](O)[C@H](O[C@@H]8O[C@H](CO)[C@@H](O)[C@H](O)[C@H]8O)[C@H]7O[C@@H]7O[C@@H](C)[C@H](O)[C@@H](O)[C@H]7O)CC[C@]6(C)[C@H]5CC[C@]34C)N2C1	?	-3%	-18%	-22%	?	.	.	.
Cc1ccc(C(=O)Nc2c(C(=O)Nc3ccc(C)c(C)c3)sc3nc(C)cc(C)c23)cc1	.	8%	-12%	?	.	.	.	.
CC(C)(COC(=O)C(c1ccccc1)c1ccccc1)CN1CCOCC1	15%	0%	0%	-25%	5%	.	.	.
COC(=O)C1=C(c2cccc(OCc3ccccc3)c2)C[C@@H]2CC[C@H]1N2C(=O)NCc1cc(C)oc1C(F)(F)F	0%	3%	-11%	?	-1%	3%	-17%	?
Cc1ccc2c(C)c3ccc4ccccc4c3c[n+]2c1	2%	-2%	?	2.6µM*	?	-1%	-29%	5.8µM*
CC1CCC/C=C/C2CC(O)CC2C(O)/C=C/C(=O)O1 (stereo unspecified)	20%	0%	?	0.26µM*	2%	3%	?	.
CC1OC(O[C@H]2C[C@@H](O)[C@]3(CO)[C@H]4[C@H](O)C[C@]5(C)[C@@H](C6=CC(=O)OC6)CC[C@]5(O)[C@@H]4CC[C@]3(O)C2)C(O)C(O)C1O (stereo partly specified)	.	.	.	.	.	4%	?	0.037µM*
O=S(c1ccccc1)c1ccccc1	5%	3%	4%	-13%	?	.	.	.
CC1Oc2cc3c(-c4c(O)cc(O)c5c(O)c6c(cc45)OC(C)C(C)C6=O)c(O)cc(O)c3c(O)c2C(=O)C1C (stereo unspecified)	0%	0%	?	4.6µM*	10%	1%	-17%	9.2µM*
CCCCCn1c(=O)c(C(=O)NCc2ccc(Cl)cc2)c(O)c2ccccc21	-9%	0%	-2%	?	-1%	.	.	.
COC1C(O)C(C)OC(OC2CCC3(C)C(CCC4C3C(O)CC3(C)C(C5=CC(=O)OC5)CCC43O)C2)C1O (stereo unspecified)	0%	-2%	?	0.15µM*	-3%	1%	?	0.12µM*
CCOc1ccc(Nc2c(S(=O)(=O)c3ccc(C)cc3)cnc3ccc(F)cc23)cc1	.	2%	-11%	?	.	.	.	.
COc1ccc(COC(=O)CCNC(=O)c2ccc(Cl)cc2)cc1	-16%	0%	-1%	12%	?	.	.	.
COc1cccc(-n2cnc3sc(-c4ccccc4)cc3c2=O)c1	0%	0%	2%	?	8%	.	.	.
O=C(CCCCCCCCCCC(=O)NCc1cccnc1)NCc1cccnc1	-2%	0%	-1%	?	3%	4%	-6%	?
CCOC(=O)N1CCN(C(=O)Cn2ncc3c4ccccc4n(Cc4ccc(F)cc4)c3c2=O)CC1	.	0%	-17%	?	.	.	.	.
CC1CCOC(=O)C=CC=CC(=O)OC2CC3OC4C5OC5(C)C(O)CC4(COC(=O)C1O)C2(C)C31CO1 (stereo unspecified)	-16%	-2%	.	0.52µM*	3%	4%	.	0.37µM*
COc1ccc(CC2C(=O)NC(C)C(=O)N(C)C3C(=O)N(C)C(Cc4ccc(O)c(c4)Oc4ccc(cc4)C3O)C(=O)NC(C)C(=O)NC(C)C(=O)N2C)cc1 (stereo unspecified)	-10%	-2%	?	1.3µM*	4%	3%	?	0.41µM*
COc1cc2cc(C(=O)N3CC(COS(C)(=O)=O)c4ccc(O)cc43)[nH]c2c(OC)c1OC (stereo unspecified)	-13%	-2%	?	0.058µM*	-2%	-19%	?	?
C[C@@H]1O[C@@H](O[C@H]2C[C@@H](O)[C@]3(CO)[C@@H]4C(CC[C@]3(O)C2)[C@@]2(O)CC[C@H](C3COC(=O)C3)[C@@]2(C)C[C@H]4O)[C@H](O)[C@H](O)[C@H]1O (stereo partly specified)	-12%	-2%	?	0.21µM*	1%	0%	?	1.2µM*
